KB-V1 cytotox – kills drug-selected multidrug resistant KB-V1 cells; KB-V1 MDR cells viability, CellTiter-Glo, 72 h; Potency, µM (highest dose often 46.1 µM), hits mostly cytotoxic; 3.4% of 400,000 active; note: nearly all actives have a fitted effect of over 60% in size
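Potencies derive from concentration-effect curves fitted to normalized luminescence (CellTiter-Glo) of KB-V1 cells treated for 72 h at 37 degrees C in phenol-red-free DMEM containing 10% FBS.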
HT1080NT lethal – kills 2HG-producing HT-1080-NT fibrosarcoma cells | HT-1080-NT fibrosarcoma viability, CellTiter-Glo ATP luminescence, 48 h | Potency, µM (series often up to 46.1 µM), for the others: at the highest dose activity, negative = less viability, actives largely listed as cytotoxic | 1.6% of 360,000 active;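 note: NT is the 2HG producing partner of a matched IDH1 knockdown line; 0% = DMSO-treated cells and -100% = media-only wells without cells; nearly all actives have a fitted effect of over 55% in size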
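Fibrosarcoma NT cells, 750 per well in 5% FBS RPMI, were exposed to compound for 48 hours. Viability: CellTiter-Glo luminescence.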
KB-3-1 tox – KB-3-1 parental cell cytotoxicity; KB-3-1 viability, CellTiter-Glo ATP luminescence, 72 h; Potency, µM (titrated, usually from 46.1 µM), actives largely listed as cytotoxic; 1.4% of 400,000 active; note: nearly all actives have a fitted effect of over 60% in size
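Here the drug-naive KB-3-1 line serves as comparator for MDR sub-line selectivity; cells received compound titrations, 72 h at 37 °C, then CellTiter-Glo readout.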
HT1080 IDH1KD tx – HT-1080 IDH1 knockdown cell toxicity (counter line). AID 686971. Potency, µM (series often up to 46.1 µM), inactives show at the highest dose activity, negative = toxicity, most hits filed as cytotoxic. HT-1080 IDH1 knockdown viability, ATP luminescence, 48 h. 2% of 360,000 active;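 note: 0% = DMSO wells and -100% = cell-free medium wells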
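HT-1080-IDH1KD cells (IDH1 knocked down), 750/well in RPMI with 5% FBS, treated with compound 48 h at 37 degrees C. Viability by CellTiter-Glo luminescence, normalised to DMSO and no-cell wells; concentration-response curves classed.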
Starred values were filed as active, the others as inactive. Shown are actives, neighbours in structure and some others; about 5.7% of the full set was active somewhere. Calls come from the whole dose curve; as a rule, active = well fitted curve in the direction sought with a large enough effect; inconclusive = small, poorly fitted or top-dose-only effect, or another doubt; inactive = no such curve, though single readings can be large; an effect the other way counts as inactive or inconclusive. Unless noted, % is set by controls: 0 for no effect and ±100 for the full control effect; potency is the fitted concentration of half-maximal effect.

What do the screens show for `O=C(NCCN1CCCCC1)Nc1cccc(F)c1`?
KB-V1 cytotox: inactive; HT1080NT lethal: 12.4%; KB-3-1 tox: inactive; HT1080 IDH1KD tx: 7.4%

How did C/C(=N\NC(=O)CCCNc1ccccc1)c1ccncc1 do in these assays?
KB-V1 cytotox: inactive; HT1080NT lethal: 12.1%; KB-3-1 tox: inactive; HT1080 IDH1KD tx: 3.1%

Results for COc1cccc(C(=O)NNC(=O)Cc2ccc(Cl)cc2)c1 ?
KB-V1 cytotox: inactive; HT1080NT lethal: 1.4%; KB-3-1 tox: inactive; HT1080 IDH1KD tx: 11.8%

How did Cc1ccc(C(=O)Nc2ccc(S(=O)(=O)N3CCc4ccccc4C3)cc2)o1 do in these assays?
KB-V1 cytotox: 14.6µM*; HT1080NT lethal: -4.6%; KB-3-1 tox: inactive; HT1080 IDH1KD tx: inconclusive

What do the screens show for `Cc1csc2nc(COc3ccc(NC(=O)COc4ccc(F)cc4)cc3)cc(=O)n12`?
KB-V1 cytotox: inactive; KB-3-1 tox: inactive

Results for Cc1cc(C)cc(N2C(N)=NC(N)=NC2c2ccccc2F)c1 (configuration not stated) ?
KB-V1 cytotox: 16.4µM*; HT1080NT lethal: -6.7%; KB-3-1 tox: inconclusive; HT1080 IDH1KD tx: inconclusive

What do the screens show for `CC(=O)N(c1ccc(Cl)cc1)c1cn(C(C)=O)c2ccccc12`?
KB-V1 cytotox: inactive; HT1080NT lethal: -11.1%; KB-3-1 tox: inactive; HT1080 IDH1KD tx: -8.0%

What do the screens show for `COc1ccc(C(C)=O)cc1Cn1c(C)c(C(=O)NCc2cccc(C(F)(F)F)c2)sc1=O`?
KB-V1 cytotox: 18.4µM*; HT1080NT lethal: -19.1%; KB-3-1 tox: inconclusive; HT1080 IDH1KD tx: inconclusive

Results for O=C(O)c1ccc(NC(=O)c2ccc(Cl)c(S(=O)(=O)N3CCCCCC3)c2)cc1 ?
KB-V1 cytotox: inactive; KB-3-1 tox: inactive

How did CCCc1nc2n[nH]c(N)c2c2c1CCCC2 do in these assays?
KB-V1 cytotox: inactive; HT1080NT lethal: -15.9%; KB-3-1 tox: inactive; HT1080 IDH1KD tx: -24.3%

How did COc1ccc(NC(=O)C2Cc3cccc(OC)c3O/C2=N\O)cc1 (configuration not stated) do in these assays?
KB-V1 cytotox: inactive; HT1080NT lethal: 0.0%; KB-3-1 tox: inconclusive; HT1080 IDH1KD tx: 0.0%

Results for COCCNC(=O)c1ccc2c(c1)nc(C)n2-c1cccc(F)c1 ?
KB-V1 cytotox: 20.6µM*; HT1080NT lethal: -4.3%; KB-3-1 tox: inactive; HT1080 IDH1KD tx: -0.6%

Results for Cc1cc(NC(=O)/C=C/c2ccc(F)cc2)n(-c2nc3ccccc3[nH]2)n1 ?
KB-V1 cytotox: inactive; HT1080NT lethal: -12.7%; KB-3-1 tox: inactive; HT1080 IDH1KD tx: -3.1%

What do the screens show for `CCC(Sc1ncnc2sc3c(c12)CCCC3)C(=O)OCC(C)C` (configuration not stated)?
KB-V1 cytotox: inactive; KB-3-1 tox: inactive

Results for CCN(CC)c1ccc(/C=C/c2ccc3ccccc3n2)cc1 ?
KB-V1 cytotox: inconclusive; KB-3-1 tox: 2.31µM*

How did O=[N+]([O-])c1c(NCCO)cc(N2CCCCC2)c2nonc12 do in these assays?
KB-V1 cytotox: inactive; HT1080NT lethal: -11.1%; KB-3-1 tox: inactive; HT1080 IDH1KD tx: -10.1%

What do the screens show for `Cc1nnc(NC(=O)c2nc(S(=O)(=O)Cc3ccccc3C)ncc2Cl)s1`?
KB-V1 cytotox: inconclusive; HT1080NT lethal: 18.4µM*; KB-3-1 tox: inconclusive; HT1080 IDH1KD tx: inconclusive

How did COC(CN1CCc2c(C)nc3c(C#N)cnn3c21)OC do in these assays?
KB-V1 cytotox: inactive; HT1080NT lethal: 0.9%; KB-3-1 tox: inactive; HT1080 IDH1KD tx: -1.5%

Results for Cc1nc(NC(=O)c2ccco2)sc1C(=O)O ?
KB-V1 cytotox: 4.61µM*; HT1080NT lethal: 23.1µM*; KB-3-1 tox: 13µM*; HT1080 IDH1KD tx: 23.1µM*

How did Cc1oc(-c2cccc(Cl)c2)nc1CN1CCC(C(=O)NC2CC2)CC1 do in these assays?
KB-V1 cytotox: inactive; HT1080NT lethal: 12.6%; KB-3-1 tox: inactive; HT1080 IDH1KD tx: 14.6%

How did C=CCNC(=O)C1CC(c2cccc(OC)c2)=NO1 (configuration not stated) do in these assays?
KB-V1 cytotox: inactive; HT1080NT lethal: 3.2%; KB-3-1 tox: inactive; HT1080 IDH1KD tx: -5.3%

What do the screens show for `COc1cc(CN(C(=O)c2ccco2)c2ccc(C)cc2)ccc1O`?
KB-V1 cytotox: 13µM*; HT1080NT lethal: -1.7%; KB-3-1 tox: inactive; HT1080 IDH1KD tx: -10.2%

How did CCCC(=O)Oc1ccc2[nH]c(C(=O)c3cc4ccccc4[nH]3)cc2c1 do in these assays?
KB-V1 cytotox: inactive; KB-3-1 tox: inactive

How did COc1cccc(NC(=O)c2cc(-c3ccccn3)nc3ccccc23)c1 do in these assays?
KB-V1 cytotox: 1.84µM*; HT1080NT lethal: 2.3%; KB-3-1 tox: inconclusive; HT1080 IDH1KD tx: -2.4%

What do the screens show for `CCN(CC)S(=O)(=O)c1cc(C(=O)Nc2cc(C)on2)ccc1Cl`?
KB-V1 cytotox: inactive; HT1080NT lethal: 1.9%; KB-3-1 tox: inactive; HT1080 IDH1KD tx: -10.2%

Results for COc1cc(/C=N/O)cc(Br)c1OCC(=O)NCc1ccccc1 ?
KB-V1 cytotox: 16.4µM*; HT1080NT lethal: 8.7%; KB-3-1 tox: inactive; HT1080 IDH1KD tx: 7.7%

What do the screens show for `CC1COCC(C)N1C1=C(Cl)C(=O)c2ccccc2C1=O` (configuration not stated)?
KB-V1 cytotox: inconclusive; HT1080NT lethal: -26.3%; KB-3-1 tox: inconclusive; HT1080 IDH1KD tx: 18.4µM*

What do the screens show for `COCCNC(=S)Nc1ccc2nc(N3CCCC3)cc(C)c2c1`?
KB-V1 cytotox: 16.4µM*; HT1080NT lethal: 5.6%; KB-3-1 tox: inactive; HT1080 IDH1KD tx: -19.7%

What do the screens show for `O=C(Nc1cccc(-c2cccc(Cl)c2)c1)C1CCN(Cc2ccc(CO)o2)CC1`?
KB-V1 cytotox: inactive; HT1080NT lethal: 16.4µM*; KB-3-1 tox: inconclusive; HT1080 IDH1KD tx: 16.4µM*

Results for COC(=O)c1sc(=S)sc1C(=O)OC ?
KB-V1 cytotox: inactive; HT1080NT lethal: inconclusive; KB-3-1 tox: inactive; HT1080 IDH1KD tx: 31.6µM*

What do the screens show for `CC(C)c1nnc(NC(=O)c2nc(S(=O)(=O)Cc3ccccc3F)ncc2Cl)s1`?
KB-V1 cytotox: inactive; HT1080NT lethal: 18.4µM*; KB-3-1 tox: inconclusive; HT1080 IDH1KD tx: inconclusive

How did COc1ccc(CCNC(=O)c2c([S-])n(-c3ccc(C)cc3)c3cccc[n+]23)cc1 do in these assays?
KB-V1 cytotox: inactive; HT1080NT lethal: inconclusive; KB-3-1 tox: 11.6µM*; HT1080 IDH1KD tx: inconclusive

How did COc1cc(N=c2ssnc2Cl)cc(OC)c1 do in these assays?
KB-V1 cytotox: inactive; HT1080NT lethal: -20.6%; KB-3-1 tox: inactive; HT1080 IDH1KD tx: -1.6%

What do the screens show for `CC(=O)N1Cc2cc(C(=O)NCC(F)(F)F)nc(-c3cccc(-c4cc5ccccc5o4)c3)c2[C@@H]1CCO`?
KB-V1 cytotox: 23.1µM*; HT1080NT lethal: 6.1%; KB-3-1 tox: inconclusive; HT1080 IDH1KD tx: 9.4%
